Source: PubChem BioAssay
hgDAF12 agonist: hgDAF-12 agonism, primary luciferase screen. HEK293 GAL4-hgDAF12 UAS-luciferase reporter, agonist luminescence; normalized to butyrate control. AID 687014. 1.8% of 370,000 active. activation, % at 6.8 µM;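 active = activation above a cutoff set at the mean of all screened compounds plus 3 SD, cut at about 10% in these data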
ssDAF12 agonist: S. stercoralis DAF-12 activation, primary screen | HEK293 ssDAF-12/GRIP1 lit1-tk-luc reporter, luminescence; % of 3 µM dafachronic acid response | activation, % at 6.8 µM | 1% of 370,000 active | AID 652126;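 active = activation above the mean over all tested compounds plus 3 SD, cut at about 0.9% in these data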
DAX1 inh-1: inhibits human nuclear receptor DAX1; inhibition, % at 6.75 µM; HEK293 Gal4-DAX1 luciferase reporter, luminescence; 0.99% of 340,000 active; P51843; AID 504766;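 active = inhibition above the mean over all tested compounds plus 3 SD, cut at about 4.2% in these data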;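 note: inhibition shows as a rise in luminescence from relieved DAX1 repression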
Target sequence (P51843 207-470 limits assumed): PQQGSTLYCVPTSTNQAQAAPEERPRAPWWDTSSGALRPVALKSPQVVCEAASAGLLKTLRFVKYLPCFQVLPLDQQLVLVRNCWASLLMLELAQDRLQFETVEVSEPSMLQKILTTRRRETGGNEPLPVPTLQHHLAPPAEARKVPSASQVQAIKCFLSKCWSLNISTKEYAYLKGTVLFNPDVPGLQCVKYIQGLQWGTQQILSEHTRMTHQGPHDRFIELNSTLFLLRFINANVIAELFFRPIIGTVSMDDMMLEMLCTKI
hcDAF-12 act: activators of H. contortus DAF-12 nuclear receptor; HEK293 hcDAF-12 lit1-tk-luc reporter, luminescence; 0% DMSO, 100% Δ7-dafachronic acid; AID 652067; activation, % at 6.8 µM; 1.4% of 370,000 active;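 active = activation above the mean of all tested compounds plus 3 SD, cut at about 5.5% in these data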
DAX1 inh-2: DAX1 (NR0B1) inhibition, primary screen. HEK293T StAR-luciferase reporter, SF-1/DAX-1 repression relief. 1.1% of 370,000 active. inhibition, % at 6.8 µM. AID 652010;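 active = inhibition above the mean over all tested compounds plus 3 SD, cut at about 3.6% in these data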;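 note: higher inhibition means more luminescence from relief of DAX-1 repression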
DAX1 inh confirm: NR0B1 (human) inhibition, confirmation; shares compounds with DAX1 inh-2; 87% of 2,400 active; AID 652134; HEK293T StAR-promoter luciferase reporter, SF-1/DAX-1 repression; inhibition, % at 6.8 µM;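 active = inhibition above the average of every tested compound plus 3 SD, cut at about 3.8% in these data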;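 note: active compounds raise luminescence by relieving repression of the StAR reporter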
SF1 AF2mut Luc: counter-screen for DAX1 inhibitors: nonselective inhibitors with SF-1 AF2 mutant | shares compounds with DAX1 inh-2 | HEK293 StAR-luciferase, luminescence | inhibition, % at 6.8 µM | 78% of 2,400 active | AID 652136;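 active = inhibition above the mean of all tested compounds plus 3 SD, cut at about 3% in these data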
Numbers stand for hits; – = inactive; · = no result given. Rows were chosen to be rich in hits. Some 4.1% of all compounds tested hit in one or more screens of this group.

SMILES | hgDAF12 agonist | ssDAF12 agonist | DAX1 inh-1 | hcDAF-12 act | DAX1 inh-2 | DAX1 inh confirm | SF1 AF2mut Luc
CCOc1cc(S(=O)(=O)N(Cc2ccccc2)Cc2ccccc2)c(OCC)cc1-n1cnnn1 | – | – | – | – | – | · | ·
COCCNC(=O)c1cc2c(-c3ccccc3F)nn(C)c2s1 | – | – | – | – | – | · | ·
O=C(Cn1c(-c2cncs2)nc2ccccc21)NCc1cccs1 | – | – | · | – | – | · | ·
COc1cc(C(=O)N/N=C(\C)c2ccccn2)cc(OC)c1OC | – | – | – | – | 8.3 | – | –
CCN=C1NC(c2cccc(Cl)c2)C(C(=O)OC)=C(C)N1Cc1ccccc1C(F)(F)F (stereo unspecified) | – | – | · | – | – | · | ·
COc1cc2c(cc1NC(=O)C(C)N1CCN(S(=O)(=O)c3ccc(C)c(C)c3)CC1)oc1ccccc12 (stereo unspecified) | – | – | – | – | – | · | ·
Cc1ccc(C)c(N2CCN(C(=O)CCc3nc(-c4cccc(Cl)c4)no3)CC2)c1 | – | – | – | – | 5.1 | 5.8 | 3.6
CCCNC(=O)C1(C)CCN(C(=O)c2cc(C(C)(C)C)nn2C)C1 (stereo unspecified) | – | – | · | – | – | · | ·
CC(C)C[C@@H]1Cc2[nH]c(=S)[nH]c(=O)c2[C@H](C)O1 | – | – | · | – | 5.8 | – | –
O=C(NCC1CCCO1)c1ccc(-c2ccccc2Cl)o1 (stereo unspecified) | 13.2 | – | – | – | 7.3 | 10.9 | 6.0
Cc1ccc(C(=O)NCc2ccc3c(c2)OCO3)c(C)c1 | – | – | – | – | – | · | ·
Cn1ncc(N=Cc2ccccc2)c1C(N)=O | – | – | – | – | – | · | ·
Cc1ccc(CN2CCC(c3nc4ccc(Cl)cc4[nH]3)CC2)cc1 | – | – | – | – | – | · | ·
CCCCC(=O)NC(=S)NNC(=O)CC#N | – | – | – | – | 4.7 | – | –
O=C1C(NC(=O)N2c3ccccc3C=Cc3ccccc32)CCCCN1Cc1ccc(Cl)cc1 (stereo unspecified) | – | – | · | – | – | · | ·
N#C/C(=N\Nc1cccc(F)c1)C(=N)N1CCCCCC1 | 13 | 1.7 | 7.0 | – | 6.8 | 19 | 8.6
COc1ccc2[nH]cc(CCNC(=O)CC[C@H]3O[C@@H](n4cc(C)c(=O)[nH]c4=O)C[C@@H]3O)c2c1 | – | – | – | – | – | · | ·
Cc1ccc(S(=O)(=O)N2Cc3ccccc3CC2C(N)=O)cc1 (stereo unspecified) | – | – | – | – | – | · | ·
O=C(NCCCN1CCOCC1)C(=O)N/N=C/c1ccc(F)cc1 | – | – | – | – | – | · | ·
CC(=O)c1ccc(NC(=S)N2CCCC2)cc1 | – | – | – | – | 5.1 | – | –
O=C1CC(NCCc2ccccc2)C(=O)N1CCc1ccccc1 (stereo unspecified) | – | – | – | – | – | · | ·
Cc1ccc(C)c(NC(=O)C2CCCN2S(=O)(=O)c2cccc3cccnc23)c1 (stereo unspecified) | – | – | · | – | – | · | ·
COc1ccc(/C(C)=N/Nc2nccnc2Cl)cc1 | – | – | – | – | 5.6 | 4.2 | –
CCOC(=O)C1(Cc2ccccc2Cl)CCN(C(=O)c2cc(C)on2)CC1 | – | – | – | – | – | · | ·
CC12CCC(=O)N1C(C(=O)NNC(=O)c1ccc(Br)cc1)CS2 (stereo unspecified) | – | – | – | – | 5.5 | – | –
SMILES | hgDAF12 agonist | ssDAF12 agonist | DAX1 inh-1 | hcDAF-12 act | DAX1 inh-2 | DAX1 inh confirm | SF1 AF2mut Luc
N/C(=N\OC(=O)c1ccco1)c1ccc(Br)cc1 | – | – | – | – | 4.7 | 7.2 | 4.4
COc1ccc(NC(=O)c2ccc3snnc3c2)cc1 | – | – | – | – | – | · | ·
O=C(NC(=O)c1ccccc1)Nc1ccc(Cl)cn1 | – | – | – | – | 7.9 | 14 | 7.3
COc1ccc(C(=O)Nc2ccnn2C2CCN(C(=O)CCC(F)(F)F)CC2)cc1 | – | – | – | – | 5.7 | 6.4 | 8.0
Cc1ccc(Cc2c(C3CCCCC3)nc3cc(C)c(Br)c(C)n23)cc1 | – | – | · | – | – | · | ·
Cc1cccnc1NC(=O)c1sc2ccccc2c1Cl | 13 | – | – | – | 10 | 11 | 5.3
CCOC(=O)c1ccc(NC(=O)N2CCCCCC2)cc1 | – | – | – | – | 5.0 | 13.9 | 8.0
O=C(Nc1ccc(-c2nc3ccccc3[nH]2)cc1)C1CCCO1 (stereo unspecified) | 13 | – | – | – | 7.7 | 15 | 8.9
Cc1ccccc1-n1nnnc1SCC(=O)N(C)C1CCS(=O)(=O)C1 (stereo unspecified) | – | – | – | – | – | · | ·
O=C(NC(=S)Nc1ccc2nc[nH]c2c1)c1ccccc1 | – | – | – | – | 6.5 | 5.9 | 3.1
CCO[C@@H]1OC(C(=O)O)=C[C@H](C2CCCCC2)[C@H]1CCCO | – | – | – | – | – | · | ·
N#Cc1cc2c(nc1SCC(N)=O)CCCCC2 | – | – | – | – | 4.8 | 7.3 | 4.5
Cc1cc(C)cc(C(O)c2ncc(-c3ccc(C(F)(F)F)cc3)[nH]2)c1 (stereo unspecified) | – | – | · | – | – | · | ·
O=C(COc1ccccc1)Nc1cccc(-c2ccc(N3CCOCC3)nn2)c1 | 12.7 | – | – | – | 7.9 | 5.3 | –
Cc1cc(N2CCN(CC(C)(C)O)C[C@@H]2C)ccc1N1CCN(Cc2ccccc2)[C@@H](C)C1 | – | – | · | – | – | · | ·
O=C(Nc1ccc2c(c1)CCC2)c1ncoc1-c1ccccc1F | – | – | – | – | – | · | ·
COc1ccc(C(=O)NCCC2=CCCCC2)cc1 | – | 1.2 | – | 5.6 | 5.5 | 10 | –
O=C(CCNC(=O)c1ccc(Cl)cc1)NCCC1=CCCCC1 | – | – | – | – | 5.4 | 5.8 | 5.8
CC1=C(C#N)C(=O)NC1(C)O (stereo unspecified) | – | – | – | – | – | · | ·
CCOc1ccc(C(=O)Nc2nnc(SCC(=O)NCC3CCCO3)s2)cc1 (stereo unspecified) | – | – | – | 6.1 | 5.4 | 4.2 | –
NC(=O)C1CCN(C(=O)CCc2nc3ccccc3c(=O)[nH]2)CC1 | – | – | – | – | – | · | ·
Cc1ccc(-c2noc(COc3ccccc3C)n2)cc1 | – | – | – | – | – | · | ·
O=C(COC(=O)c1c[nH]c2ccccc12)Nc1ccccc1 | – | – | – | – | – | · | ·
